Structures are written as SMILES. Values joined by “and” are separate entries in the source; they are usually repeats but may differ in a detail not shown here. Identical values can stand only once. Records with an inconclusive call do not appear. Active and inactive are the calls of the source. Calls come from the whole dose curve.

In test [1] the target is Acetylcholinesterase (Homo sapiens) (UniProt P22303). Description: Acetylcholinesterase (AChE) small molecule antagonists: colormetric cell-based qHTS assay (AID 1347395). Note: nearly all actives have a fitted effect of over 30% in size. Note: potency is the fitted concentration of half-maximal effect. The essentials: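 AChE inhibition read colorimetrically via DTNB–thiocholine in SH-SY5Y cells. Compound 30 min, substrate 90 min, both 37 C.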
For orientation: In qHTS, concentration-response curves come from the screen itself.

Test [2] shares this target. In words: Acetylcholinesterase (AChE) small molecule antagonists: enzyme-based qHTS assay (AID 1347397). Note: nearly all actives have a fitted effect of over 55% in size. Note: potency is the fitted concentration of half-maximal effect. Conditions: Potency: AChE enzyme activity inhibition; outcome: AChE enzyme activity inhibition. The essentials: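 Colorimetric DTNB readout of acetylthiocholine hydrolysis, 10 min at room temperature, after 30 min room-temperature exposure of 50 mU/mL recombinant human enzyme to compound; DMSO vehicle control.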

Test [3] shares this target. Description: Acetylcholinesterase (AChE) small molecule antagonists: fluorescence cell-based qHTS assay (AID 1347398). Note: nearly all actives have a fitted effect of over 50% in size. Conditions: Potency: AChE activity; outcome: AChE activity. The essentials: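 Cellular AChE activity read as thiocholine from acetylthiocholine hydrolysis, detected by Thiolite Green fluorescence at 490/520 nm after 40 min at room temperature. Compounds were pre-incubated 30 min at 37 C on adherent SH-SY5Y cells.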

Test [4] shares this target. In words: Acetylcholinesterase (AChE) small molecule antagonists: enzyme-based qHTS assay with human liver microsomes (AID 1347399). Note: nearly all actives have a fitted effect of over 60% in size. Note: potency is the fitted concentration of half-maximal effect. Conditions: Potency: qHTS inhibition; outcome: qHTS inhibition. The procedure, abridged: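 Recombinant human AChE (50 mU/mL in the enzyme mix) and human liver microsomes (0.25 mg/mL final) were preincubated with compound and NADPH (0.25 mg/mL final) for 30 min at 37 C. Acetylthiocholine/DTNB was then added; thiocholine was read colorimetrically after 10 min at room temperature.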

Sequence of Acetylcholinesterase (Homo sapiens) (P22303 whole entry, looked up): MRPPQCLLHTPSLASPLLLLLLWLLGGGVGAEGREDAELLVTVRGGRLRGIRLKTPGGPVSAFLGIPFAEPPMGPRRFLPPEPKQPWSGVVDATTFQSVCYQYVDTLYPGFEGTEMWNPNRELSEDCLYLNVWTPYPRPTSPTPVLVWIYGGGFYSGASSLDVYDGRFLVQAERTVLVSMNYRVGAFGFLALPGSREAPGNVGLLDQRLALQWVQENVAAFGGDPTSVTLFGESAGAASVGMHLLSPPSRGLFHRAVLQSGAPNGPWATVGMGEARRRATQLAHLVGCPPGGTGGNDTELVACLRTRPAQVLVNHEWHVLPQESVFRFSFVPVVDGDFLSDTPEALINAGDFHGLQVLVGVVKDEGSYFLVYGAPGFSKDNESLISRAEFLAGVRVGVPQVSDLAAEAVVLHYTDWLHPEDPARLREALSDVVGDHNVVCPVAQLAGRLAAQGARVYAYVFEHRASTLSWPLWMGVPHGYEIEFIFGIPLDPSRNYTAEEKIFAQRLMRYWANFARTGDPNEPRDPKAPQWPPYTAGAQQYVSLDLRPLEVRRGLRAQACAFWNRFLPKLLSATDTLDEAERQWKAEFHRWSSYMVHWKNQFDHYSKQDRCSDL

For the compound `O=C(Oc1ccccc1)c1ccccc1O`, the Potency entry in test [1], in test [2], in test [3] and in test [4] was “inactive” in each case.
Regarding `CCCCCCC(O)CCOC(C)=O` (stereo not given), the Potency entry in test [1], in test [2], in test [3] and in test [4] was “inactive” throughout.
Regarding `COC(=O)Cc1cccc2ccccc12`, the Potency entry in test [1], in test [2], in test [3] and in test [4] was “inactive” throughout.
For `COC(=O)c1ccc(C)cc1C1=NC(C)(C(C)C)C(=O)N1` (stereo not given), the Potency entry in test [1], in test [2], in test [3] and in test [4] was “inactive” throughout.
As to `CCC(=O)OC(=O)CC`, the Potency result in test [1], in test [2], in test [3] and in test [4] was “inactive” each time.
With `C=CCOCC(CC)(CO)COCC=C`, the Potency result in test [1], in test [2], in test [3] and in test [4] was “inactive” throughout.
In the case of `C=C(C)C(=O)OCCCCCCCCCCCC`, the Potency entry in test [1], in test [2], in test [3] and in test [4] was “inactive” throughout.
Turning to `CCCCC(CC)CN1CN(CC(CC)CCCC)CC(C)(N)C1` (stereo not given), the Potency result in test [1], in test [2], in test [3] and in test [4] was “inactive” in each case.
For the compound `CC(C)OC=O`, the Potency result in test [1], in test [2], in test [3] and in test [4] was “inactive” throughout.
In the case of `COc1cc(/C=C/C(=O)CC(=O)/C=C/c2ccc(O)c(OC)c2)ccc1O`, the Potency entry in test [1], in test [2], in test [3] and in test [4] was “inactive” each time.
As to `CCCCC(CC)COC(=O)/C=C/c1ccc(OC)cc1` (stereo not given), the Potency entry in test [1], in test [2], in test [3] and in test [4] was “inactive” each time.
Take `[Cl][Nd]([Cl])[Cl]`: the Potency entry in test [1], in test [2], in test [3] and in test [4] was “inactive” throughout.
As for `CC/C(=C\C(=N/O)C(N)=O)C(C)[N+](=O)[O-]` (stereo not given), the Potency result in test [1], in test [2], in test [3] and in test [4] was “inactive” each time.
On to `CC(C)(C)c1ccc(OC2CCCCC2O)cc1` (stereo not given), for which the Potency result in test [1], in test [2], in test [3] and in test [4] was “inactive” throughout.
As for `CCn1c2ccccc2c2cc(N)ccc21`, the Potency entry in test [1], in test [2], in test [3] and in test [4] was “inactive” throughout.
As for `C[C@@H]1C[C@H]2[C@@H]3CCC4=CC(=O)C=C[C@]4(C)[C@@]3(F)[C@@H](O)C[C@]2(C)[C@@]1(O)C(=O)COP(=O)(O)O`, the Potency entry in test [1], in test [2], in test [3] and in test [4] was “inactive” throughout.
On to `COC(=O)c1cccc(C(=O)OC)c1`, for which the Potency entry in test [1], in test [2], in test [3] and in test [4] was “inactive” throughout.
Regarding `O=C(CO)[C@@H](O)[C@H](O)[C@H](O)CO`, the Potency result in test [1], in test [2], in test [3] and in test [4] was “inactive” in each case.
As for `C1=C\CC/C=C\CC/1`, the Potency entry in test [1], in test [2], in test [3] and in test [4] was “inactive” each time.
As to `CCN(CC)S(=O)(=O)c1ccc(C(=O)O)cc1`, the Potency result in test [1], in test [2], in test [3] and in test [4] was “inactive” throughout.
As to `C[C@]12CC[C@@H]3c4ccc(O)cc4CC[C@H]3[C@@H]1CC[C@@H]2OC(=O)CCC1CCCC1`, the Potency result in test [1], in test [2], in test [3] and in test [4] was “inactive” each time.
Consider `CCCCCCCCCCCCCCCC(=O)OCC`, for which the Potency result in test [1], in test [2], in test [3] and in test [4] was “inactive” in each case.
With `Cc1cc(C2(c3cc(C)c(O)cc3C)OS(=O)(=O)c3ccccc32)c(C)cc1O`, the Potency entry in test [1], in test [2], in test [3] and in test [4] was “inactive” each time.
With `CCCCc1nc2cccnc2n1Cc1ccc(-c2ccccc2-c2nnn[nH]2)cc1`, the Potency result in test [1], in test [2], in test [3] and in test [4] was “inactive” in each case.
In the case of `CCCCOCC(C)O` (stereo not given), the Potency entry in test [1], in test [2], in test [3] and in test [4] was “inactive” in each case.
For `C=Cc1ccc(C)cc1`, the Potency entry in test [1], in test [2], in test [3] and in test [4] was “inactive” in each case.
On to `O=c1[nH]sc2cc(Cl)ccc12`, for which the Potency result in test [1], in test [2], in test [3] and in test [4] was “inactive” in each case.
Regarding `C=Cc1ccncc1`, the Potency result in test [1], in test [2], in test [3] and in test [4] was “inactive” throughout.
For `CC(C)(C)CC(C)(C)c1ccc(O)c(Cc2ccc(Cl)cc2Cl)c1`, the Potency entry in test [1], in test [2], in test [3] and in test [4] was “inactive” throughout.
For the compound `C=CC(C)(C)C`, the Potency result in test [1], in test [2], in test [3] and in test [4] was “inactive” throughout.
On to `CCN=c1cc2oc3cc(NCC)c(C)cc3c(-c3ccccc3C(=O)OCC)c-2cc1C`, for which the Potency is 6.31 µM (active) and 8.94 µM (active) in test [1]; 17.8 µM (active) in test [2]; 79.4 µM (active) and 63.3 µM (active) in test [4]. In test [3], the Potency entry is “inactive”.
Regarding `C=Cc1ccc(OC(C)=O)cc1`, the Potency entry in test [1], in test [2], in test [3] and in test [4] was “inactive” each time.
Turning to `CCN[C@H]1CN(CCCOC)S(=O)(=O)c2sc(S(N)(=O)=O)cc21`, the Potency entry in test [1], in test [2], in test [3] and in test [4] was “inactive” throughout.
Consider `CC(C)NCC(O)COc1ccc(COCCOC(C)C)cc1` (stereo not given), for which the Potency entry in test [1], in test [2], in test [3] and in test [4] was “inactive” in each case.
On to `O=C(O)C[C@H](NC(=O)OCc1ccccc1)C(=O)O`, for which the Potency result in test [1], in test [2], in test [3] and in test [4] was “inactive” throughout.
Take `C=C1[C@H]2CC[C@@H]3[C@H]2C(C)(C)CCC[C@]13C`: the Potency entry in test [1], in test [2], in test [3] and in test [4] was “inactive” in each case.
As to `S=C(S)NCCNC(=S)S`, the Potency result in test [1], in test [2], in test [3] and in test [4] was “inactive” each time.
Turning to `C=C(C)C(=O)Nc1ccc(Cl)c(Cl)c1`, the Potency entry in test [1], in test [2], in test [3] and in test [4] was “inactive” in each case.
On to `CC(Oc1cc(Cl)ccc1Cl)C(=O)O` (stereo not given), for which the Potency entry in test [1], in test [2], in test [3] and in test [4] was “inactive” each time.
In the case of `CC(C)(C)C(=O)OCOC(=O)[C@@H]1N2C(=O)[C@@H](NC(=O)[C@H](N)c3ccccc3)[C@H]2SC1(C)C`, the Potency entry in test [1], in test [2], in test [3] and in test [4] was “inactive” throughout.

(Values after PubChem BioAssay (Tox21).)
